{"source": "PubChem BioAssay (EPA / NIEHS)", "note": "Several values for one entry are separate records, joined by “and”; a condition that tells them apart may be missing. Equal entries are not always repeated. Results filed as inconclusive are left out. Activity calls are given as the source filed them. Rule for the calls: active = hit-call score of the fitted dose curve at least 0.9, where 1 is the maximum; inconclusive = response in the unintended direction; inactive = score below 0.9."}
{"target": "Cellular tumor antigen p53 (Homo sapiens) (UniProt P04637)", "sequence (P04637 whole entry, looked up)": "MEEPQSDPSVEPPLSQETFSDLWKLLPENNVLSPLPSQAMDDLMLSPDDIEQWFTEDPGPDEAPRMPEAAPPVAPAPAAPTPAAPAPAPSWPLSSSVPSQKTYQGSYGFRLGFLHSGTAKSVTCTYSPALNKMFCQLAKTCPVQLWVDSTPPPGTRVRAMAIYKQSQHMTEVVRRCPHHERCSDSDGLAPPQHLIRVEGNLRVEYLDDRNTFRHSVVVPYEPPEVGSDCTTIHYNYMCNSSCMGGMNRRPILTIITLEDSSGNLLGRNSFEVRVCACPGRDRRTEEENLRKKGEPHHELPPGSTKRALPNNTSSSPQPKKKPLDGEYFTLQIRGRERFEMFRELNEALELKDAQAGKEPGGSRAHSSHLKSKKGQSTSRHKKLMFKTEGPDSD", "assay": "TOX21_p53_BLA_p2_ratio: Tox21 HCT-116 p53 Agonism Beta-lactamase Assay, Ratio, Phase 2 (AID 2283592)", "summary_of_the_method": "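Ratio endpoint: beta-lactamase cleavage of CCF4-AM, blue (460 nm) over green (530 nm). HCT116 reporter line; 16 h treatment, 37C; substrate 2 h RT.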"}
{"compound": "Clc1cccc(N2CCNCC2)c1", "outcome": "inactive"}
{"compound": "O=[N+]([O-])c1ccc(CCl)cc1", "outcome": "inactive"}
{"compound": "C(COCC1CO1)OCC1CO1", "note": "(stereo not given)", "outcome": "inactive"}
{"compound": "COC1=CC(=O)O[C@@H](/C=C/c2ccccc2)C1", "outcome": "inactive"}
{"compound": "CCSCc1ccccc1OC(=O)NC", "outcome": "inactive"}
{"compound": "CNN", "outcome": "inactive"}
{"compound": "Cc1ncc2n1-c1ccc(Cl)cc1C(c1ccccc1F)=NC2", "outcome": "inactive"}
{"compound": "CN1[C@@H]2CC[C@H]1CC(OC(=O)c1cc(Cl)cc(Cl)c1)C2", "note": "(stereo not given in full)", "outcome": "inactive"}
{"compound": "C[N+](C)(C)CCOC(=O)C(O)(c1ccccc1)c1ccccc1", "outcome": "inactive"}
{"compound": "Clc1ccc(C(Cl)(Cl)Cl)cc1Cl", "outcome": "inactive"}
{"compound": "Cc1nc(N)nc(N)n1", "outcome": "inactive"}
{"compound": "CC(Cc1ccccc1)NC=O", "note": "(stereo not given)", "outcome": "inactive"}
{"compound": "N#CC(Cl)Cl", "outcome": "inactive"}
{"compound": "Cc1cnc[nH]1", "outcome": "inactive"}
{"compound": "Cc1ccc2c(c1)[C@]13CCCC[C@@H]1[C@H](C2)N(C)CC3", "outcome": "inactive"}
{"compound": "CCCN(CCCl)c1c([N+](=O)[O-])cc(C(F)(F)F)cc1[N+](=O)[O-]", "outcome": "inactive"}
{"compound": "O=C(O)C(Cl)(Cl)Br", "outcome": "inactive"}
{"compound": "CCCCCCCCCCCCCCCCn1cc[n+](C)c1", "AC50": "51.5 µM (active) and 29.9 µM (active) and 17.5 µM (active)"}
{"compound": "CC(CCc1ccccc1)NC(C)C(O)c1ccc(O)cc1", "note": "(stereo not given)", "outcome": "inactive"}
{"compound": "CC(N)=S", "outcome": "inactive"}
{"compound": "CN1CCc2cc(Cl)c(O)cc2[C@H]2c3ccccc3CC[C@@H]21", "outcome": "inactive"}
{"compound": "COc1ccc2c(c1)C13CCCC[C@@H]1C(C2)N(C)CC3", "note": "(stereo not given in full)", "outcome": "inactive"}
{"compound": "C#CC(C)(O)CC", "note": "(stereo not given)", "outcome": "inactive"}
{"compound": "C=C(C#N)CCC#N", "outcome": "inactive"}
{"compound": "Cc1ccc2c(c1)C1CN(C)CCC1N2", "note": "(stereo not given)", "outcome": "inactive"}
{"compound": "COC(=O)C(Cl)C(=O)OC", "outcome": "inactive"}
{"compound": "C[C@@H]([C@H](O)c1ccccc1)N(C)C", "outcome": "inactive"}
{"compound": "Cc1cc(Cl)ccc1N=CN(C)C", "outcome": "inactive"}
{"compound": "C[N+]1(C)[C@@H]2CC[C@H]1CC(OC(=O)c1c[nH]c3ccccc13)C2", "note": "(stereo not given in full)", "outcome": "inactive"}
{"compound": "CN1CCCC(=C(c2cccs2)c2cccs2)C1", "outcome": "inactive"}
{"compound": "C[C@]1(O)CC[C@H]2[C@@H]3CCC4=CC(=O)CC[C@]4(C)[C@@]3(F)[C@@H](O)C[C@@]21C", "outcome": "inactive"}
{"compound": "CN(C)CCc1c[nH]c2cccc(O)c12", "outcome": "inactive"}
{"compound": "O=C(C[C@@H]1NCCC[C@H]1O)Cn1cnc2cc(Br)c(Cl)cc2c1=O", "outcome": "inactive"}
{"compound": "Cc1ccc(-c2nc3ccc(C)cn3c2CC(=O)N(C)C)cc1", "outcome": "inactive"}
{"compound": "C[N+]1(C)[C@@H]2CC[C@H]1CC(OC(=O)C(CO)c1ccccc1)C2", "note": "(stereo not given in full)", "outcome": "inactive"}
{"compound": "Clc1cc(Cl)c(-c2cc(Cl)c(Cl)cc2Cl)cc1Cl", "outcome": "inactive"}
{"compound": "Cn1cc[n+](C)c1", "note": "(tested in a mixture with another compound)", "outcome": "inactive"}
{"compound": "CCCCc1ccc(C(=O)O)nc1", "outcome": "inactive"}
{"compound": "[Cl][Sn]([Cl])([Cl])[Cl]", "outcome": "inactive"}
{"compound": "CN1C(=O)CN=C(c2ccccc2)c2cc([N+](=O)[O-])ccc21", "outcome": "inactive"}
